8 molecules from PubChem BioAssay (EPA / NIEHS) can be followed below.

Where “and” joins values, the source holds several entries; their conditions need not be identical. Equal values may be shown once. Results filed as inconclusive are left out. Some structures have more than one record in an assay (separate samples or runs), and their calls can disagree. Calls of active or inactive are those of the source. Rule for the calls, unless noted: active = hit-call score of the fitted dose curve at least 0.9, where 1 is the maximum; inactive = score below 0.9.

Assay [1] can be described thus: CCTE_Mundy_HCI_Cortical_NOG_NeuriteLength: CCTE's Neurite Outgrowth Assay in rat cortical cells for Neurite Length, Mundy Lab (AID 2284213).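 For AC50: neurites imaged about 48 to 50 h after chemical exposure began.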 The procedure, abridged:
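First, rat primary cortical cells were plated and, 2 h later, given test chemical as a 1/10 dilution. Finally, βIII-tubulin immunostaining enabled automated imaging of neurite length.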

A short description of assay [2]: CCTE_Mundy_HCI_Cortical_Synap_Neur_Matur_NeuriteLength: CCTE's Synaptogenesis and Neurite Maturation Assay in rat cortical cells for Neurite Length, Mundy Lab (AID 2284214). The procedure, abridged: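 Neurite length quantified by automated high-content imaging of MAP2, synaptophysin and Hoechst staining. Rat cortical cells received chemical from DIV 7 to DIV 12 […], glial growth arrested by AraC at DIV 5; DMSO baseline.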

Assay [3] in a line: CCTE_Mundy_HCI_Cortical_Synap_Neur_Matur_NeuriteSpotCountPerNeuron: CCTE's Synaptogenesis and Neurite Maturation Assay in rat cortical cells for Neurite Spot Count per Neuron Count, Mundy Lab (AID 2284215). The procedure, abridged: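 High-content imaging counts synaptophysin puncta along MAP2-labelled neurites per neuron after chemical exposure of rat cortical cells from DIV 7 to termination at DIV 12 (AraC added DIV 5). Loss of signal relative to DMSO.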

Assay [4] in a line: CCTE_Mundy_HCI_Cortical_Synap_Neur_Matur_SynapseCount: CCTE's Synaptogenesis and Neurite Maturation Assay in rat cortical cells for Synapse Count, Mundy Lab (AID 2284218). The procedure, abridged:
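High-content imaging of synaptophysin puncta per MAP2-positive neuron (Hoechst nuclei) in rat cortical cells exposed DIV 7–12 after glial arrest with AraC at DIV 5; decrease relative to DMSO scored.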

Assay [5] is described as follows: CCTE_Mundy_HCI_Cortical_Synap_Neur_Matur_CellBodySpotCount: CCTE's Synaptogenesis and Neurite Maturation Assay in rat cortical cells for Cell Body Spot Count, Mundy Lab (AID 2284223). The procedure, abridged: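 High-content imaging counts synaptophysin puncta on neuronal cell bodies per neuron after MAP2/synaptophysin immunostaining. Rat primary cortical cells, glia arrested with AraC at DIV 5, were exposed DIV 7–12; signal decrease measured against DMSO.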

A short description of assay [6]: CCTE_Mundy_HCI_hNP1_Pro_ResponderAvgInten: CCTE's Proliferation Assay in human neuroprogenitor cells, Mundy Lab (AID 2284224; active = hit-call score of the fitted dose curve at least 0.9, where 1 is the maximum;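 note: human neural progenitor cells hNP1 derived from WA09 embryonic stem cells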). The procedure, abridged:
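Proliferation was scored as BrdU labelling intensity in human neural progenitors derived from WA09 embryonic cells, measured 26.25 hours after chemical dosing. Activity was fitted relative to DMSO.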

Assay [7] in a line: TAMU_PeakParms_SingleDonor1434_Chronotropy: Texas A&M University (TAMU) 1.5-hr Human Induced Pluripotent Stem Cell (iPSC)-derived Cardiomyocytes Calcium (Ca+2) Flux Assay for Cardiotoxicity: Chronotropy (changes in peak frequency) (AID 2284217). The following applies: actives raise or lower the signal. The procedure, abridged: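 iPSC-derived cardiomyocytes (single donor 1434) dosed at 0.2, 1, 10 and 100 uM in 0.5% DMSO for 1.5 h at 37C; Ca2+ dye fluorescence gave average beat frequency. Zero-beat points removed; bidirectional fit versus DMSO, POD as EC05.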

Assay [8] in a line: TAMU_HCS_1.5hr_SingleDonor1434_Cytotoxicity: Cytotoxicity Assessment using High-content Screening (HCS) Fluorescent Imaging for the Texas A&M University (TAMU) 1.5-hr Human Induced Pluripotent Stem Cell (iPSC)-derived Cardiotoxicity Assay (AID 2284234; active = hit-call score of the fitted dose curve at least 0.9, where 1 is the maximum). The procedure, abridged:
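Nuclear counts from Hoechst 33342 imaging define cytotoxicity here, with EC10 (10% cell-count loss relative to DMSO) as point of departure. iPSC cardiomyocytes received 0.2-100 uM test chemical in 0.5% DMSO for 1.5 h at 37 C.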

The nature of assay [9]: CCTE_Mundy_HCI_hN2_NOG_NeuriteLength: CCTE's Neurite Outgrowth Assay in human hN2 cells for Neurite Length, Mundy Lab (AID 2284220; active = hit-call score of the fitted dose curve at least 0.9, where 1 is the maximum). The procedure, abridged: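 Plate hNP1-derived neurons, then add chemical 2 h later as a 1/10 dilution. Stain with anti-βIII-tubulin then Alexa Fluor-488 secondary, and image automatically to measure neurite length.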
A short description of assay [10]: CCTE_Mundy_HCI_hN2_NOG_NeuronCount: CCTE's Neurite Outgrowth Assay in human hN2 cells for Neuron Count, Mundy Lab (AID 2284221; active = hit-call score of the fitted dose curve at least 0.9, where 1 is the maximum). The procedure, abridged: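 Read-out is the number of betaIII-tubulin-positive neurons imaged by automated high-content analysis, with DMSO as negative control.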
Assay [11] is described as follows: UKN2_HCS_IMR90_cell_viability: Viability Assessment in the University of Konstanz (UKN) Leist Lab Neural Crest Cell Migration Assay in human induced IMR90 Pluripotent Stem Cells (UKN2) (AID 2284233).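 Note: cells exposed to compound for 24 h after a 24 h migration phase.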 The procedure, abridged: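 After calcein-AM/Hoechst staining, viability is quantified by high-content fluorescence imaging, relative to DMSO, in iPSC (IMR90)-derived neural crest cells. Exposure lasts 24 h, starting after a 24 h migration period on PLO/laminin/fibronectin coating.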

The nature of assay [12]: BSK_BT_PBMCCytotoxicity: PBMC Cytotoxicity Assessment in the BioMAP Diversity Plus: BT Assay (AID 2284225).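 Note: PBMC viability measured by Alamar Blue dye reduction fluorescence.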 Particulars: primary human B cells with PBMC. The procedure, abridged:
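Viability by Alamar Blue reduction (6 h, ex/em 546/580 nm) after 90 h culture of SEB/TSST-1-activated PBMC (20 ng/mL each) given compound 1 h before activation. DMSO served as baseline for curve fitting.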

Read-out in assay [13]: Secreted IgG (sIgG), gene 3500
Description: BSK_BT_sIgG: BioMAP Diversity Plus: BT Assay for Secreted IgG (sIgG) Biomarker Activity (AID 2284226). Particulars: primary human B cells with PBMC. The procedure, abridged: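 ELISA quantitation of secreted IgG from human B cells co-cultured with PBMC, sampled 24 h post-dosing. Values fitted relative to DMSO vehicle as baseline, positive fitting direction.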

The nature of assay [14]: BSK_BT_Bcell_Proliferation: Viability Assessment in the BioMAP Diversity Plus: BT Assay for B cell Proliferation (AID 2284227). Particulars: primary human B cells with PBMC. The procedure, abridged:
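Human B cells co-cultured with PBMC were dosed with test chemicals and relative cell number was quantified by SRB staining at 72 h. Cells were fixed in 10% TCA, stained with 0.1% SRB and read at 560 nm. Activity was fitted in the positive direction against DMSO.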

Read-out in assay [15]: Interleukin 6 (IL6), IL6 (gene 3569)
Description: BSK_BT_xIL6: BioMAP Diversity Plus: BT Assay for Interleukin 6 (IL6) Biomarker Activity (AID 2284228). Particulars: primary human B cells with PBMC. The procedure, abridged:
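Secreted IL-6 in the primary human B cell plus PBMC system, measured by Luminex at 24 h post-chemical, DMSO as baseline. Alamar Blue viability: 75,000 cells/well, chemical 1 h before SEB/TSST-1 (20 ng/mL each), 90 h, then 6 h dye.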

Read-out in assay [16]: Interleukin 17A (IL17A), IL17A (gene 3605)
Description: BSK_BT_xIL17A: BioMAP Diversity Plus: BT Assay for Interleukin 17A (IL17A) Biomarker Activity (AID 2284229). The following applies: primary human B cells with PBMC. The procedure, abridged: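 Luminex xMAP quantification of secreted IL-17A after 24 h chemical exposure of a primary human B cell/PBMC co-culture. Signal increases fitted relative to DMSO negative control.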

Read-out in assay [17]: Tumor necrosis factor (Homo sapiens) (UniProt P01375)
Description: BSK_BT_xTNFa: BioMAP Diversity Plus: BT Assay for Tumor necrosis factor alpha (TNF-alpha) Biomarker Activity (AID 2284230). The following applies: primary human B cells with PBMC. The procedure, abridged:
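B cells with PBMC in co-culture, dosed and sampled at 24 h; secreted TNF-alpha measured by Luminex xMAP bead assay. Activity fitted in the gain direction against DMSO as negative control and baseline.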

Read-out in assay [18]: Vascular cell adhesion molecule 1 (VCAM1), VCAM1 (gene 7412)
Description: BSK_MyoF_VCAM1: BioMAP Diversity Plus: MyoF Assay for Vascular cell adhesion molecule 1 (VCAM1) Biomarker Activity (AID 2284231). Particulars: primary human lung fibroblasts. The procedure, abridged:
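ELISA readout of VCAM-1 on human lung fibroblast cultures 24 hours after dosing, analyzed for signal gain relative to DMSO. Overt cytotoxicity was checked by sulforhodamine B total-protein staining in parallel cultures.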

Assay [19] is described as follows: UKN4_HCS_LUHMES_cell_viability: Viability Assessment in the University of Konstanz (UKN) Leist Lab Neurite Outgrowth Assay in human LUHMES cells (UKN4) (AID 2284232). The procedure, abridged: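 Viability was read by high-content imaging of calcein-AM/H-33342-stained cells after 24 h toxicant exposure, staining included. Cells: human LUHMES on day 2 of dopaminergic differentiation, dosed shortly after attachment; DMSO baseline, bidirectional curve fitting.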

Sequence of Tumor necrosis factor (Homo sapiens) (P01375 whole entry, looked up): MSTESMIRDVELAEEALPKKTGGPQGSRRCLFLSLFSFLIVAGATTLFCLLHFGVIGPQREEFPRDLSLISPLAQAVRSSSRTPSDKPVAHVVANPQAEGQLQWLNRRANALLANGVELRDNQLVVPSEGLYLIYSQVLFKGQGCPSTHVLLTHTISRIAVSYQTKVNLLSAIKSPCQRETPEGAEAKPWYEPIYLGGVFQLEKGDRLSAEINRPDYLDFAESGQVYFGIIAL

A word on the AC50: it is the concentration at which the activity in the assay is half-maximal. Regarding `CNC(=O)CSP(=S)(OC)OC`, the call in assay [1], in assay [2], in assay [3], in [4], in assay [5] and in [6] was inactive. The half-maximal activity concentration (AC50) in assay [2], in assay [3] and in assay [4] was 50 µM (active) in each case.

Regarding `CCOCN(C(=O)CCl)c1c(C)cccc1CC`, the AC50 was 4.73 µM (active) in [7] and 81.6 µM (active) in assay [8].

Regarding `COP(=O)(OC)OC=C(Cl)Cl`, the concentration at half-maximal activity (AC50) is 57.5 µM (active) in assay [1], 49 µM (active) in assay [3], 9.71 µM (active) in assay [4] and 0.355 µM (active) in [10]. Besides, the molecule was classed as inactive in assay [1], in assay [2], in assay [3], in [4], in assay [9] and in assay [5]. The molecule was called inactive in assay [6] and in [11].

Turning to `ClC1C(Cl)C(Cl)C(Cl)C(Cl)C1Cl` (configuration not stated), the concentration at half-maximal activity (AC50) is 11.5 µM (active) in [7]; 30.5 µM (active) and 21.1 µM (active) in assay [13]; 33.6 µM (active) in assay [14]; 30.5 µM (active) in assay [17]; 16.3 µM (active) and 261 nM (active) in assay [18]. Further, the outcome in assay [12], in [14], in assay [15], in [16], in assay [17] and in assay [19] was inactive. For the same molecule, in assay [11], the outcome was inactive.

With `CC1(c2ccc(Oc3ccccc3)cc2)OC(=O)N(Nc2ccccc2)C1=O` (configuration not stated), the half-maximal activity concentration (AC50) in assay [1] was 61.3 µM (active); in [2], 44.1 µM (active); in assay [3], 24.1 µM (active); in assay [4] it was 40 µM (active); in assay [5], 79.9 µM (active). The call in assay [6] and in assay [11] was inactive.

As for `O=[N+]([O-])/N=C1\NCCN1Cc1ccc(Cl)nc1`, the outcome in assay [1], in assay [2], in assay [3], in assay [4], in assay [5] and in [6] was inactive. Further, the result in assay [19] and in [11] was inactive.

As to `CC[C@H](C)[C@H]1O[C@]2(C=C[C@@H]1C)C[C@@H]1C[C@@H](C/C=C(\C)[C@@H](O[C@H]3C[C@H](OC)[C@@H](O[C@H]4C[C@H](OC)[C@@H](O)[C@H](C)O4)[C@H](C)O3)[C@@H](C)/C=C/C=C3\CO[C@@H]4[C@H](O)C(C)=C[C@@H](C(=O)O1)[C@]34O)O2` (tested in a mixture with another compound), the half-maximal activity concentration (AC50) is 8.48 µM (active) in assay [1]; 1.08 µM (active) in [2]; 1.19 µM (active) in assay [3]; 1.41 µM (active) in assay [4]; 1.75 µM (active) in [5]; 1.45 µM (active) in assay [6]. For the same molecule, the AC50 in [11] is 7.09 µM (active).

For the molecule `CC1(C)C(C=C(Cl)Cl)C1C(=O)OC(C#N)c1ccc(F)c(Oc2ccccc2)c1` (configuration not stated), the AC50 in [1] is 79.7 µM (active); in assay [2] it was 33.1 µM (active) and 2.98 µM (active); in [3], 72 µM (active) and 15 µM (active); in assay [4], 77.9 µM (active); in assay [5], 87.1 µM (active). Further, the result in assay [1], in assay [4], in assay [5], in assay [6] and in [11] was inactive.
